A short description of assay [1]: qHTS of pediatric cancer cell lines to identify multiple opportunities for drug repurposing: Primary screen for control Hh wild type fibroblast cells (AID 1347106).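 Note: series mostly up to about 46 µM; % is set by controls: 0 for no effect and ±100 for the full control effect; a drop in luminescence marks cytotoxicity and a rise apparent proliferation; nearly all actives have a fitted effect of over 55% in size.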 Put shortly: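 Viability after 48 h compound treatment at 37C, 500-1,000 cells/well, read as ATP luminescence with CellTiter-Glo. Primary screens used 11-point (MIPE, 0.78 nM-46 µM) or 8-point (NPC, 0.59 nM-46 µM) final concentrations; follow-up screens used 11-point dilutions.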

Assay [2] is described as follows: qHTS of pediatric cancer cell lines to identify multiple opportunities for drug repurposing: Primary screen for Rh30 cells (AID 1347107). Note: series mostly up to about 46 µM; % is set by controls: 0 for no effect and ±100 for the full control effect; nearly all actives have a fitted effect of over 75% in size. In short, it runs like this:
(§1)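 Cells (500-1,000/well) rested 5 h, then received compounds for 48 h; metabolically active cells were measured by CellTiter-Glo luminescence. Final concentrations spanned up to 46 µM (MIPE, 11-point) or 0.59 nM-46 µM (NPC, 8-point) in primary screens, 11-point in follow-ups.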

A short description of assay [3]: qHTS of pediatric cancer cell lines to identify multiple opportunities for drug repurposing: Primary screen for Rh41 cells (AID 1347108).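 For activity change, negative = cytotoxic: series mostly up to about 46 µM; luminescence drop marks cytotoxic hits.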 Note: nearly all actives have a fitted effect of over 70% in size. Note: potency is the fitted concentration of half-maximal effect. Put shortly: (§2)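 Primary screen of approved and investigational compounds on cells in growth media at 37 degrees C, 5% CO2. MIPE set at 11-point and NPC set at 8-point dilutions; viability scored by ATP-based luminescence at 48 hours.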
(In qHTS, concentration-response curves come from the screen itself.)

A short description of assay [4]: qHTS of pediatric cancer cell lines to identify multiple opportunities for drug repurposing: Primary screen for MG 63 (6-TG R) cells (AID 1347105). Note: % is set by controls: 0 for no effect and ±100 for the full control effect; nearly all actives have a fitted effect of over 50% in size. Put shortly: as §2
The nature of assay [5]: qHTS of pediatric cancer cell lines to identify multiple opportunities for drug repurposing: Confirmatory screen for BT-12 cells (AID 1347112). Note: % is set by controls: 0 for no effect and ±100 for the full control effect; nearly all actives have a fitted effect of over 55% in size. Put shortly: as §1
The nature of assay [6]: qHTS of pediatric cancer cell lines to identify multiple opportunities for drug repurposing: Confirmatory screen for DAOY cells (AID 1347114). For activity change, negative = cytotoxic: % is set by controls: 0 for no effect and ±100 for the full control effect. Note: nearly all actives have a fitted effect of over 65% in size. Note: potency is the fitted concentration of half-maximal effect. In short, it runs like this: (§3)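 Viability measured as metabolically active cells via CellTiter-Glo luminescence following 48 hours of compound exposure, 11-point dilutions in confirmatory testing. 500-1,000 cells/well plated 5 hours before dosing; controls were DMSO and 2.3 µM bortezomib.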

Assay [7] can be described thus: qHTS of pediatric cancer cell lines to identify multiple opportunities for drug repurposing: Confirmatory screen for NB-EBc1 cells (AID 1347115). For activity change, negative = cytotoxic: % is set by controls: 0 for no effect and ±100 for the full control effect.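 Note: cells exposed to compound for 48 h before the viability read; nearly all actives have a fitted effect of over 45% in size.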 Note: potency is the fitted concentration of half-maximal effect. In short, it runs like this: as §1
The nature of assay [8]: qHTS of pediatric cancer cell lines to identify multiple opportunities for drug repurposing: Confirmatory screen for SJ-GBM2 cells (AID 1347116).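 For activity change, negative = cytotoxic: plate controls were DMSO for no effect and bortezomib for full effect.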 Note: nearly all actives have a fitted effect of over 60% in size. Note: potency is the fitted concentration of half-maximal effect. In short, it runs like this: as §3
Assay [9] in a line: qHTS of pediatric cancer cell lines to identify multiple opportunities for drug repurposing: Confirmatory screen for SK-N-MC cells (AID 1347111).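 For activity change, negative = cytotoxic: plate controls were DMSO for no effect and bortezomib for full effect.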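 Note: cells exposed to compound for 48 h before the readout; nearly all actives have a fitted effect of over 70% in size.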 Note: potency is the fitted concentration of half-maximal effect. Put shortly: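 Seed 500-1,000 cells/well; rest 5 h at 37 degrees C. Pin-transfer compounds, 11-point titration. Incubate 48 h. Add CellTiter-Glo, 15 min RT, read luminescence.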
Assay [10] can be described thus: qHTS of pediatric cancer cell lines to identify multiple opportunities for drug repurposing: Confirmatory screen for LAN-5 cells (AID 1347113). Note: nearly all actives have a fitted effect of over 65% in size. Note: potency is the fitted concentration of half-maximal effect. Put shortly:
as §1

Results filed as inconclusive are left out. Values without a mark were called inactive. Active and inactive are the calls of the source. Calls come from the whole dose curve; as a rule, active = well fitted curve in the direction sought with a large enough effect; inconclusive = small, poorly fitted or top-dose-only effect, or another doubt; inactive = no such curve, though single readings can be large; an effect the other way counts as inactive or inconclusive.

Take `CO/N=C1\CN(c2nc3c(cc2F)c(=O)c(C(=O)O)cn3C2CC2)CC1CN` (configuration not stated): the Potency entry in assay [1], in [2] and in assay [3] was “inactive” each time.
With `CC1(C)O[C@@H]2C[C@H]3[C@@H]4CCC5=CC(=O)CC[C@]5(C)[C@@]4(F)[C@@H](O)C[C@]3(C)[C@]2(C(=O)CCl)O1`, the Potency entry in [4], in [3], in [5], in assay [6], in assay [7] and in [8] was “inactive” in each case.
With `COc1cc(/C=C/C(=O)O[C@H]2CC[C@]34C[C@]35CC[C@]3(C)[C@@H]([C@H](C)CCC=C(C)C)CC[C@@]3(C)[C@@H]5CC[C@H]4C2(C)C)ccc1O`, the Potency entry in assay [1], in [2] and in [3] was “inactive” throughout.
Take `COc1cc(-c2ccc(=O)[nH]n2)ccc1OC(F)F`: the Potency result in assay [1], in assay [2] and in assay [3] was “inactive” each time.
In the case of `NC[C@H]1O[C@H](O[C@H]2[C@H](O[C@@H]3O[C@H](CO)[C@@H](O)[C@H]3O)C(O)[C@H](N)C[C@@H]2N)[C@H](N)[C@@H](O)[C@@H]1O` (some centres not stated), the activity change, negative = cytotoxic in assay [1] was -1.08% [at 9.22 µM]; in assay [2] it was 23.6% [at 9.22 µM]; in [3] it was 34.8% [at 9.22 µM].
For `Nc1ccc(C(=O)O)cc1`, the Potency entry in assay [1], in assay [2] and in assay [3] was “inactive” each time.
For the compound `COC1=CC(=O)C[C@@H](C)[C@]12Oc1c(Cl)c(OC)cc(OC)c1C2=O`, in [1], the Potency entry was “inactive”.
On to `Nc1ccn([C@@H]2O[C@H](CO)[C@@H](O)C2(F)F)c(=O)n1`, for which the Potency entry in [1], in [2] and in assay [3] was “inactive” in each case.
Take `CN(C)CC/C=C1/c2ccccc2COc2ccc(CC(=O)O)cc21`: the Potency result in assay [1], in [2] and in assay [3] was “inactive” each time.
Regarding `Nc1ccc(C(=O)Nc2ccccc2N)cc1`, the Potency entry in assay [1] and in assay [2] was “inactive” each time.
On to `Oc1c(I)cc(I)c2cccnc12`, for which the Potency result in assay [1] and in assay [2] was “inactive” throughout.
With `COc1ccc(C2C(=O)c3ccccc3C2=O)cc1`, the Potency result in assay [1], in [2] and in [3] was “inactive” each time.
On to `CCN1CCC[C@H]1CNC(=O)c1c(OC)ccc(Br)c1OC`, for which the Potency result in assay [1], in assay [2] and in assay [3] was “inactive” throughout.
Regarding `O=C1c2ccccc2C(=O)C1c1ccccc1`, the Potency entry in assay [1], in [2] and in assay [3] was “inactive” each time.
On to `CCCC(=O)O[C@]1(C(=O)CO)CC[C@H]2[C@@H]3CCC4=CC(=O)CC[C@]4(C)[C@H]3[C@@H](O)C[C@@]21C`, for which the Potency entry in assay [1], in assay [2], in [3], in assay [9], in assay [5] and in assay [6] was “inactive” each time. The Potency entry in [7] and in [8] was “inactive” each time.
For the compound `C=C1C[C@H]2[C@@H]3C=C(C)C4=CC(=O)CC[C@]4(C)[C@H]3CC[C@]2(C)[C@@]1(OC(C)=O)C(C)=O`, the Potency entry in assay [1], in [2], in [3], in assay [10], in assay [7] and in assay [8] was “inactive” in each case. In addition, in assay [9], the Potency is 2.61 µM (active).
`Oc1c(Cl)cc(Cl)cc1Sc1cc(Cl)cc(Cl)c1O`: the Potency entry in assay [1] and in [3] was “inactive” in each case.
On to `Cc1ccccc1C(=O)Nc1ccc(C(=O)N2CCCC(N(C)C)c3ccccc32)cc1` (configuration not stated), for which the Potency entry in [1] is “inactive”. Further, in assay [3], the Potency was 16.8 µM (active).
For `CC(=O)OCC(=O)[C@@]12N=C(C)O[C@@H]1C[C@H]1[C@@H]3CCC4=CC(=O)C=C[C@]4(C)[C@H]3[C@@H](O)C[C@@]12C`, the Potency entry in assay [1], in assay [2], in assay [3] and in assay [6] was “inactive” in each case. Besides, the Potency in [9] was 0.261 µM (active); in assay [10], 1.47 µM (active); in assay [8], 1.04 µM (active).
Take `NC(=O)CC[C@@H]1NC(=O)[C@H](Cc2ccccc2)NC(=O)[C@H](Cc2ccc(O)cc2)NC(=O)CCSSC[C@@H](C(=O)N2CCC[C@H]2C(=O)N[C@@H](CCCN=C(N)N)C(=O)NCC(N)=O)NC(=O)[C@H](CC(N)=O)NC1=O`: the Potency result in assay [1], in [2], in [3], in [9], in assay [5] and in assay [10] was “inactive” throughout. Further, the Potency entry in [6], in assay [7] and in [8] was “inactive” throughout.
On to `O=C1OC(c2ccc(O)cc2)(c2ccc(O)cc2)c2ccccc21`, for which the Potency result in [3] is “inactive”.
As to `CC/C(=C(/CC)c1ccc(O)cc1)c1ccc(O)cc1`, the Potency result in [2] and in [3] was “inactive” in each case.
`C[C@@H]1CN(CCCn2c3ccccc3c3ccccc32)C[C@H](C)N1`: the Potency result in [1], in assay [2] and in assay [3] was “inactive” each time. Besides, the Potency in assay [10] was 32.9 µM (active); in assay [6] it was 20.8 µM (active); in assay [7], 14.7 µM (active).
Regarding `Cc1c(F)c(N2CCNC(C)C2)cc2c1c(=O)c(C(=O)O)cn2C1CC1` (configuration not stated), the Potency entry in assay [2] and in assay [3] was “inactive” throughout.

These data come from PubChem BioAssay (NCATS).
